Hits are enriched below; roughly 6% of the tested compounds scored in any of these assays.
DRD3 antagonist – antagonists of human D3 dopamine receptor | D3R cells, DiscoveRx beta-arrestin luminescence, antagonist mode; hits give low values | 360,000 compounds, 2.5% hits | P35462 | AID 652054 | max response, negative = inhibition, %; in the data active = max response below about -50%; note: % is set by controls: 0 for no effect and ±100 for the full control effect
Target sequence (P35462 whole entry, looked up): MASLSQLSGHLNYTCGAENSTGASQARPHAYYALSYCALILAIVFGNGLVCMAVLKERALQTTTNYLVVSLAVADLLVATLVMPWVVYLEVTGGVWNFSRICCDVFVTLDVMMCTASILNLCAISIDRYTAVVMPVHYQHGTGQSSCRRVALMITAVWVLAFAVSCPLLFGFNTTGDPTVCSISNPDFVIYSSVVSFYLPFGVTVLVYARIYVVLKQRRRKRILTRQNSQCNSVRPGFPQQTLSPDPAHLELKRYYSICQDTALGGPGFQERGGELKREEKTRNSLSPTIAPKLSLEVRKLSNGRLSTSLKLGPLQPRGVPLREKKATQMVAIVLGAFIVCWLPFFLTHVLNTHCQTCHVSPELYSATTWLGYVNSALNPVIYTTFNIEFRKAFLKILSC
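Cells expressing the human receptor were seeded at 1500 cells/well, incubated overnight at 37 degrees C in 5% CO2, then exposed to library compounds with dopamine controls for 90 minutes at 37 degrees C before luminescent detection.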
D1 agonist – activates the human D1 dopamine receptor; P21728; HEK293 T-REx D1 cells, calcium flux, agonist mode; activation, % at 2 µM; 360,000 compounds, 1% hits; AID 504660; in the data active = activation above about 30%; note: 0% is about no effect
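Inducible HEK293 T-REx D1 cells, force-coupled to calcium signalling, were plated at 4000 cells/well with tetracycline and held overnight at 30 C. After no-wash calcium dye loading, compound-evoked calcium rise over 180 s flagged agonists.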
D1 potentiator – enhances dopamine response at the human D1 receptor; HEK293 TREx D1 cells, calcium flux, dopamine EC20 potentiation; 360,000 compounds, 0.036% hits; AID 504651; potentiation, % at 10 µM; in the data active = potentiation above about 30%; note: 0% is about no effect
DRD3 agonist – activates the human D3 dopamine receptor | P35462 | D3R DiscoveRx beta-arrestin cells, luminescence, 90 min | 410,000 compounds, 0.58% hits | max activation, %; in the data active = max activation above about 30%; note: 0% is about no effect
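Agonist-mode cell screen: cells plated at 1500/well and incubated overnight at 37 °C, then exposed to library compounds for 90 min at 37 °C. Detection reagent was added for 30–60 min at room temperature, and luminescence was read.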
D1 antagonist – human D1 dopamine receptor antagonism | P21728 | HEK293 TREx D1 cells, calcium flux, dopamine EC80; hits give low values | activity change, negative = inhibition, % at 10 µM | 360,000 compounds, 3.2% hits | AID 504652; in the data active = activity change below about -30%; note: % is set by controls: 0 for no effect and ±100 for the full control effect
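HEK293 T-REx cells expressing inducible, force-coupled D1 receptor; no-wash Ca dye, 30–90 min RT. Cmpd → 180 s read at 1 Hz → EC80 DA → 180 s read.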
* hit, by the source's call; ? = inconclusive; / = no result given; ! = a repeat was not active.

SMILES | DRD3 antagonist | D1 agonist | D1 potentiator | DRD3 agonist | D1 antagonist
CCCCN(C)C(=O)C1CCN(Cc2ccc(OCc3ccccc3)cc2)CC1 | -68* | 14 | -2 | -14 | 7
COc1ccc(NC(=S)N(CCCN2CCCC2)Cc2cccs2)cc1 | -64* | 12 | 1 | -27 | -25
Cc1ccccc1C(=O)Nc1cc2c(cc1N1CCOCC1)n(C)c(=O)n2C | / | 1 | 0 | 14 | 7
O=S(=O)(NCc1ccccc1)c1ccc(-c2cnc(C3CC3)o2)cc1 | 13 | 9 | -5 | -2 | -38*!
Cc1ccccc1CN1CCN(S(=O)(=O)c2ccc(F)cc2)CC1 | -78* | -1 | -5 | -1 | -9
CN[C@H](CC(C)C)C(=O)N[C@H]1C(=O)N[C@@H](CC(N)=O)C(=O)N[C@H]2C(=O)N[C@H]3C(=O)N[C@H](C(=O)N[C@@H](C(=O)O)c4cc(O)cc(O)c4-c4cc3ccc4O)[C@H](O)c3ccc(c(Cl)c3)Oc3cc2cc(c3O[C@@H]2O[C@H](CO)[C@@H](O)[C@H](O)[C@H]2O[C@H]2C[C@](C)(N)C(O)[C@H](C)O2)Oc2ccc(cc2Cl)[C@H]1O (stereo partly drawn) | / | / | / | 3 | /
CCOC(=O)c1cccc(NC(=O)/C=C/c2ccc([N+](=O)[O-])cc2)c1 | 31 | 6 | -4 | 2 | -44*
Cn1c(=O)[nH]c(=O)c2c1nc(Br)n2CCSc1nc2ccccc2o1 | -70* | 6 | 1 | -6 | -5
COc1ccc(OCCCN2CCCCCC2)cc1 | -64* | 2 | -5 | -4 | 4
CC(=O)[C@@]1(O)CC[C@H]2[C@@H]3C=C(Cl)C4=CC(=O)[C@@H]5C[C@@H]5[C@]4(C)[C@H]3CC[C@@]21C | / | / | / | 11 | /
Cc1ccc(-c2c(C)sc3nc[nH]c(=O)c23)cc1C | 14 | 2 | -21 | 5 | -35*
O=C(/C=C/c1ccc([N+](=O)[O-])cc1)NCCN1C(=O)S/C(=C\c2ccc(F)cc2)C1=O | -7 | 1 | -4 | 2 | -31*
CCOc1ccc(NC(=O)N2CCN(Cc3ccc4c(c3)OCO4)CC2)cc1 | -14 | 2 | -9 | -10 | -78*
S=c1[nH]nc(Nc2ccc(Cl)cc2)s1 | 102 | 0 | 0 | -3 | 3
Cc1cccc(C)c1-n1cccc1/C=C1/C(=N)N2C(=NC1=O)SN=C2S(C)(=O)=O | 4 | 4 | -15 | 0 | -66*
COc1c(Br)cc(Br)cc1/C=N/NC(=O)c1cccnc1 | -96* | 2 | -8 | -29 | 4
COc1cccc(CNC(=O)C2CCCN(c3nn4cc(-c5ccc(C)cc5)nc4s3)C2)c1 (stereo not drawn) | / | 1 | -4 | 6 | -12
COc1ccccc1CN1C2CCCC1CC(NC(=O)/C=C/c1ccccc1)C2 (stereo not drawn) | -65* | 0 | 3 | -16 | -12
COc1ccc(NC(=O)CCCn2c(=O)c3cccn3c3ccccc32)c(OC)c1 | / | -1 | 6 | 1 | -16
O=C(Nc1ccc(S(=O)(=O)N2CCCC2)cc1)C1CCCCC1 | 4 | -2 | -2 | 2 | 15
COc1cccc(N2CCN(C(=O)c3ccc(CS(=O)c4cccc(Cl)c4)o3)CC2)c1 (stereo not drawn) | / | -1 | -3 | -3 | -17
CC(C)(C)c1ccc(OCCNC(=S)Nc2ccccc2)cc1 | ? | 20 | -10 | -5 | 2
COc1cccc(N2CCN(Cc3ccco3)CC2)c1 | -6 | 2 | -6 | 0 | -21
Cc1ccc(Cl)cc1-c1cc(C(=O)NCc2cc(C(F)(F)F)cc(C(F)(F)F)c2)[nH]n1 | -20 | / | / | -5 | /
CN1CCN(C2CN(Cc3cn(Cc4ccc(F)cc4)nn3)S(=O)(=O)C2)CC1 (stereo not drawn) | 23 | / | / | 6 | /
Cn1c(SCC(=O)NCC2CCCO2)nc2c([nH]c3ccccc32)c1=O (stereo not drawn) | -14 | 2 | -2 | -10 | 1

Bioassay records as filed in PubChem BioAssay.
